CYP2C9 inh: blocks human cytochrome P450 2C9 | CYP2C9 Supersomes, luciferin-H conversion, luminescence | inhibition, % at 5 µM | hit rate 20% among 96,000 | AID 777;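 active means blocking of liver enzyme CYP2C9 beyond about 50% at 5 µM, limit read from the data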
Target sequence (P11712 whole entry, looked up): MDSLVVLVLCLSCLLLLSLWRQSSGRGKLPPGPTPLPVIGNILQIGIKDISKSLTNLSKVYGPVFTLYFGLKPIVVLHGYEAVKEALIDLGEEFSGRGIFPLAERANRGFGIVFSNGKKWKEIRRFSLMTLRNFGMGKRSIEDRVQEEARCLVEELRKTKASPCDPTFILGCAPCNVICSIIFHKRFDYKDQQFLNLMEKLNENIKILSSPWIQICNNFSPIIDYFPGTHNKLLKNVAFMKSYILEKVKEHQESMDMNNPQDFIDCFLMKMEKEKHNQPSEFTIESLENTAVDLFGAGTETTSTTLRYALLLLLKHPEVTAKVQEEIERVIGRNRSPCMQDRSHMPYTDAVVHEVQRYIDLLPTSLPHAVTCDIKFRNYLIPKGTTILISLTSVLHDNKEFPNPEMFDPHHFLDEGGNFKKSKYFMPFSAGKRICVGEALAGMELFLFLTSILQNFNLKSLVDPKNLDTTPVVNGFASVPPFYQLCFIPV
CYP2C19 inhib: blocks human cytochrome P450 2C19; P33261; CYP2C19 Supersomes, luciferin-H EGE luminescence, 30 min; inhibition, % at 5 µM; hit rate 21% among 96,000; AID 778;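 active means CYP2C19 inhibition above a set limit at 5 µM in the primary screen, cut at about 50% in these data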
PostGolgi ctrl: growth of the yeast control strain, post-Golgi counter-screen | efflux-deficient yeast background strain, growth absorbance A615, 16 h | inhibition, % at 10 µM | hit rate 5% among 98,000 | AID 738
PostGolgi yeast: growth inhibition of a yeast mutant, post-Golgi transport screen | AID 739 | post-Golgi transport phenotypic cell assay | inhibition, % at 10 µM | hit rate 0.9% among 98,000;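 further: yeast cells grown in 1536-well plates; yeast grown about 18 h at 30C before absorbance read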
CYP2C19 act: activators of human cytochrome P450 2C19; P33261; 96,000 tested, under 10 active; activation factor at 5 µM; recombinant CYP2C19, luciferin-H EGE luminescence; hits give high values; 0 = fully inhibited enzyme, 1 = untreated enzyme;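 active means activation factor of at least 2 at 5 µM in the primary screen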
CYP2C9 act: increases human cytochrome P450 2C9 activity | P11712 | activation factor at 5 µM | recombinant CYP2C9, luciferin-H conversion, luminescence; hits give high values; factor 1 = untreated enzyme, 0 = blocked | hit rate 1.4% among 96,000;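 active means activation factor of 2 or more for CYP2C9 at a 5 µM dose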
Numbers stand for hits; – = inactive; · = no result shown. A selection: hits, their analogues and other compounds. The true share with any hit is near 32%. Unless noted, no stated cut-off is given here; in the data, active means inhibition above about 30%; inactive means the rest.

SMILES | CYP2C9 inh | CYP2C19 inhib | PostGolgi ctrl | PostGolgi yeast | CYP2C19 act | CYP2C9 act
CCC12CN3CC(CC)(CN(C1)C3c1ccc(OC(C)C)cc1)C2=O (stereo unspecified) | – | – | – | – | – | –
Cc1cc(N)n(-c2ncnc3scc(-c4ccccc4)c23)n1 | – | – | – | – | – | –
COC(=O)c1ccc(-n2nnnc2SCc2ccccc2OC)cc1 | – | – | – | – | – | –
CC1(C)NC(=O)N(CCOCCOc2ccc3ccccc3c2Br)C1=O | – | 87.8 | – | – | – | –
CSCCC(NS(=O)(=O)c1ccc2ccccc2c1)C(=O)O (stereo unspecified) | – | – | – | – | – | –
Cc1ccc(NC(=O)CSc2nnc(NC(=O)CN3CCOCC3)s2)cc1 | – | 57 | – | – | – | –
Cc1cccc(C(=O)O/N=C(\N)Cc2ccc([N+](=O)[O-])cc2)c1 | – | 84 | – | – | – | –
CC(=O)ON1C(C)(C)Cc2noc(N)c2C1(C)C | – | – | – | – | – | –
COc1ccc(NC(=O)COn2nnc3ccc(Cl)cc32)cc1OC | – | – | – | – | – | –
Cc1c(-c2ccc(F)cc2)nc(N)c(C#N)c1-c1ccco1 | – | – | – | – | – | –
CC1C(=NO)C(C)C(c2ccccc2)NC1c1ccccc1 (stereo unspecified) | – | 98 | – | – | – | –
CC(C)c1nc(SCC(=O)Nc2nc3c(s2)CCCC3)c2ccccc2n1 | – | – | 39 | – | – | –
CC1=C(C#N)CCC(=O)N1Cc1c(C)cc(C)cc1C | – | – | – | – | – | –
O=C(CSCc1ccccc1)Nc1nccs1 | – | 50.2 | – | – | – | –
O=C(Nc1ccc(Cl)cc1)c1ccncc1 | – | 90 | – | – | – | –
CCOC(=O)c1ncn2c1C(=O)OC2(C)C | – | – | – | – | – | –
Cn1c(C(=O)N2CCC(C(=O)N3CCN(Cc4ccc5c(c4)OCO5)CC3)CC2)cc2sccc21 | – | 50.7 | – | – | – | –
Nn1c(SCC(=O)Nc2ccc(F)cc2)nnc1-c1cccnc1 | – | – | – | – | – | –
O=C(NCCNC(=O)c1ccc(Br)o1)c1ccc(Br)o1 | – | – | – | – | – | –
Cc1ccc(C)c(NS(=O)(=O)c2c(C)ccc3nsnc23)c1 | – | – | – | – | – | –
Cc1nn(C)cc1CNC(=O)Nc1cccc(Cl)c1 | – | – | – | – | – | –
COc1ccccc1CNC(=O)C(CCSC)NC(=O)C1CCC(C)CC1 (stereo unspecified) | – | – | – | – | – | –
Cc1ccc(-n2nnnc2-c2cnc3cc4c(cc3c2C)OCO4)cc1 | – | – | – | – | – | –
O=C(NCC(c1cccnc1)N1CCN(c2ccc(F)cc2)CC1)OCc1ccccc1 (stereo unspecified) | 82 | 85 | – | 59 | – | –
COc1cc2nc(-c3ccccc3)nc(N3CCCC3)c2cc1OC | – | – | – | – | – | –
SMILES | CYP2C9 inh | CYP2C19 inhib | PostGolgi ctrl | PostGolgi yeast | CYP2C19 act | CYP2C9 act
O=C(CN1CCN(Cc2ccccc2)C1=O)NCc1cccs1 | – | – | – | – | – | –
CCOCCCNS(=O)(=O)c1ccc2c(c1)oc(=O)n2CC(=O)OCC | – | – | – | – | – | –
COc1ccccc1CN1CC(C(=O)N2CCN(c3ccc(F)cc3)CC2)CC1=O (stereo unspecified) | – | – | – | – | – | –
COc1ccc(Cn2c(C)c(C)c(C#N)c2NC(=O)Nc2cccc(Cl)c2)cc1 | – | – | – | – | – | –
Cc1ccc(C)c(OCc2nc(-c3cccnc3)no2)c1 | – | 89.7 | – | – | – | –
O=S(=O)(c1ccc(Br)s1)N1CCN(c2ncccn2)CC1 | 61.1 | – | – | – | – | –
CCC(=O)Nc1ccccc1Nc1cc(C#N)c(C#N)cc1[N+](=O)[O-] | – | 69 | · | · | – | –
COc1ccc(OC)c(C(C(=O)NCc2ccco2)N(C(=O)Cn2nnc3ccccc32)C(C)C)c1 (stereo unspecified) | – | 62 | – | – | – | –
Cc1cc(C)cc(CSc2nnc(C)c(=O)[nH]2)c1 | 86 | – | – | – | – | –
COc1cccc(CNc2cc(CSc3ccc(Cl)cc3)nc(C)n2)c1 | 96 | 94 | – | – | – | –
O=C1NCCCC1C(=O)Nc1ccccn1 (stereo unspecified) | – | – | – | – | – | –
Cc1[nH]n(-c2ccccc2)c(=O)c1S(=O)(=O)c1ccccc1 | – | 88 | – | – | – | –
O=C(c1sc2ccccc2c1Cl)N(Cc1cccs1)C1CCS(=O)(=O)C1 (stereo unspecified) | 53 | – | – | – | – | –
Cc1nc(CC(=O)N2CCN(c3cccc(C)c3C)CC2)cs1 | – | 84.4 | – | – | – | –
O=C(c1oc2ccccc2c1N1CCCCC1)N1CCCCC1 | – | – | – | – | – | –
CC1=CC(C)(C)N(C(=O)c2ccc(F)cc2)c2cc3c(cc21)OCO3 | 97 | 95 | – | – | – | –
CCOC(=O)Nc1ccc(OC)cc1S(=O)(=O)N1CCCCC1 | – | 63 | – | – | – | –
CCC(C)(C)NC(=O)C(c1ccc(C)cc1)N(Cc1ccco1)C(=O)CCC(=O)Nc1nccs1 (stereo unspecified) | – | – | – | – | – | –
CC(C)Sc1nc2ccccc2n1CC(N)=O | – | – | – | – | – | –
Cc1ccc(CSc2ncnc3c2cnn3Cc2ccccc2)cc1 | – | – | – | – | – | –
C(=N\n1cnnc1)/c1ccc2ncccc2c1 | – | 57 | – | – | – | –
COc1cc(NC(=O)CN(C)S(=O)(=O)c2ccc3c(c2)CCC(=O)N3)cc(OC)c1 | 62 | – | – | – | – | –
CCCc1nc2oc3c(NCC4CCCO4)ncnc3c2c2c1COC(C)(C)C2 (stereo unspecified) | 51.9 | – | – | – | – | –
CC(C)CC(c1nnnn1C(C)C)N1CCN(c2cccc(Cl)c2)CC1 (stereo unspecified) | – | – | 72.7 | – | – | –
O=C(/C=N/O)Nc1ccccc1C(=O)O | – | – | – | – | – | –
Nc1nc(-c2ccc(Br)s2)c(Br)s1 | – | – | 51.4 | – | – | –
CCC(C)(c1ccc(C(=O)OC)s1)c1ccc(C(=O)OC)s1 | 98 | 98 | – | – | – | –
COc1ccc(/C=C/C(=O)c2ccc(Cl)s2)cc1O | 59 | 54 | – | – | – | –
